Compounds with a hit are over-represented: about 5.4% of the library has one in this group of screens.
ALR inh – inhibitors of human ALR sulfhydryl oxidase, primary screen, biochemical, H2O2 detection, HRP-luminol luminescence, single point | purified ALR, DTT oxidation | AID 485317, 2010 | actives 3.8% (n = 290,000) | inhibition, % (no concentration beside the values) | FAD-linked sulfhydryl oxidase ALR (Homo sapiens), P55789;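 active means mean replicate inhibition above about 79%, with every replicate also reaching it, limit read from the data; inconclusive means only one of the two criteria met; inactive means mean below limit and not every replicate reaching it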
Target sequence (P55789 whole entry, looked up): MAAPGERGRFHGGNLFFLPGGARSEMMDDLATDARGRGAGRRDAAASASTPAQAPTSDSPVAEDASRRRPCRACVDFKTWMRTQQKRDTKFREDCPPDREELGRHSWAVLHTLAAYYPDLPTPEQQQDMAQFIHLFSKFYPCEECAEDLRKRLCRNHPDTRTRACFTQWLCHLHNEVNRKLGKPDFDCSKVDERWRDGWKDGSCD
CSC inhib – cancer stem cell viability inhibitors, primary screen, luminescence; actives 1.1% (n = 300,000); inhibition, % at 7.5 µM; cancer stem cell-like cells viability; in the data active means inhibition above about 75%; inconclusive means no clear call, values can overlap the other calls; tested in HMLE shEcad cells
PP5 inh – PP5 phosphatase inhibitors, primary screen, biochemical, fluorescence; Serine/threonine-protein phosphatase 5 (Homo sapiens), P53041; purified PP5c, OMFP substrate fluorescence; inhibition, % at 6.7 µM; actives 0.18% (n = 320,000); AID 1987, 2009;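 active means inhibition above the campaign's mean inhibition across all tested compounds plus 3 SD, cut at about 9.5% in these data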;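 further: 0% = DMSO only and 100% = 100 µM cantharidin control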
Calb FLC – C. albicans growth inhibition with fluconazole, primary screen, CaCi-2 strain, Alamar Blue fluorescence; C. albicans CaCi-2 (fluconazole-resistant clinical isolate) + fluconazole, 48 h; growth inhibition, % (no concentration beside the values); actives 0.57% (n = 300,000); AID 1979, 2009;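 active means growth inhibition above about 58% in most replicates, limit read from the data, passing the limit was not always enough; inconclusive means exactly half the replicates above a set limit; inactive means most replicates below a set limit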;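 further: all wells also contain fluconazole at 8 µg/ml as a sub-toxic cotreatment; 0% = median of DMSO wells and 100% = median of geldanamycin control wells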
PP1 inh – PP1-alpha phosphatase inhibitors, primary screen, counter-screen for PP5 inhibitor project, biochemical, fluorescence, OMFP substrate, single point; purified PP1alpha; inhibition, % at 6.7 µM; actives 0.9% (n = 320,000); AID 2235, 2010;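 active means inhibition above the mean inhibition of all tested compounds plus 3 SD, computed separately for each screening campaign, cut at about 15% in these data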
Target sequence (P62136 whole entry, looked up): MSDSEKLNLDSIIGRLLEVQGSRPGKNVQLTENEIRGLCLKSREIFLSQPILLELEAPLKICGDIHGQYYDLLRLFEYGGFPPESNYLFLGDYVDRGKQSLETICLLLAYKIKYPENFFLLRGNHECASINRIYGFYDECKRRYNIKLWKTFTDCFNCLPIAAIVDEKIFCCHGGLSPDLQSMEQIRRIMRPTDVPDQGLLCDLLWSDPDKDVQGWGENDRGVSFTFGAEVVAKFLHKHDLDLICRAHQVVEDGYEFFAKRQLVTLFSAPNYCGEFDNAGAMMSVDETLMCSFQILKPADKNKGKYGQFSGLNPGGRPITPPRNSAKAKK
PP1 inh confirm – PP1 phosphatase inhibitors, confirmation, biochemical, fluorescence, OMFP substrate, triplicate | shares compounds with PP1 inh | purified PP1alpha | inhibition, % at 6.7 µM | actives 52% (n = 1,900) | AID 2358, 2010;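 active means mean PP1 inhibition above a set limit taken from the earlier primary screen, cut at about 15% in these data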
PP5 counter – PP5 phosphatase inhibition by PP1 hits, confirmation, counter-screen for PP1 inhibitor project, biochemical, fluorescence, triplicate. shares compounds with PP1 inh. purified PP5c, OMFP fluorescence. inhibition, % at 6.7 µM. actives 4% (n = 1,900). AID 2360, 2010;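 active means mean PP5 inhibition over triplicate wells above about 9.5% taken from the earlier PP1 screen, limit read from the data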
* hit, by the source's call; ? = inconclusive; nt = no result shown.

SMILES	ALR inh	CSC inhib	PP5 inh	Calb FLC	PP1 inh	PP1 inh confirm	PP5 counter
COc1nc(-c2ccccc2)ccc1-c1noc(-c2ccccc2)n1	-8	-12	0	1	0	nt	nt
COc1ccc(S(=O)(=O)N2CCN(c3nc(-c4cccnc4)nc4ccccc34)CC2)cc1	44	nt	2	nt	21*	17*	-1
CCOCCCNC(=O)/C(C#N)=C/c1ccc(-c2ccc(S(=O)(=O)N3CCOCC3)cc2)o1	-5	10	2	-5	0	nt	nt
COc1ccc(OC)c(NC(=O)CSc2nnc(CCCO)n2-c2ccccc2)c1	-8	-2	0	3	21*	-4	-2
CCC(c1nnnn1Cc1ccccc1)N1CCN(c2ccccc2)CC1 (stereo not drawn)	73	1	0	12	-3	nt	nt
CSCc1cc(N(C)C)nc(SCc2ccc(Cl)c(Cl)c2)n1	35	17	1	-41	22*	10	-2
Cc1ccc(/C=N/n2c(-c3ccc(Cl)cc3)n[nH]c2=S)s1	3	-1	2	26	20*	10	-4
CCCCCCCCCCCCCCCC[n+]1cccc(C(=O)N(CC)CC)c1	-40	143*	5	69	31*	-6	4
COc1ccc(CC2C(=O)OC(C)(C)OC2=O)cc1	-3	-9	2	-1	-1	nt	nt
Cc1ccc(C(=O)Oc2ccc(C(=O)COC(=O)C3CC(=O)N(Cc4ccco4)C3)cc2)cc1 (stereo not drawn)	nt	19	-5	2	20*	15	-3
COc1ccc(OC)c(-c2nc3ccccc3nc2-c2ccccc2)c1	nt	-4	-1	-3	-1	nt	nt
Cc1oc(C)c(C(N)=O)c1C(N)=O	2	-5	0	0	-4	nt	nt
CC(=O)C1=C(O)C(=O)N(c2cc(C(C)(C)C)on2)C1c1ccc(Br)cc1 (stereo not drawn)	40	nt	1	25	20*	22*	-1
O=C(Nc1nnc(-c2ccc3c(c2)CCCC3)o1)c1ccc(Cl)cc1Cl	nt	68	1	85*	32*	26*	-4
O=C1NN(c2cccc(Br)c2)C(=O)/C1=C/c1cccs1	3	9	1	-6	1	nt	nt
COc1ccc(NC(=O)c2cc(-c3ccco3)nc3ccccc23)cc1S(=O)(=O)N1CCOCC1	nt	-3	2	2	45*	9	-4
Cc1ccccc1/C=C/c1cc[n+](C)cc1	-18	-2	0	-6	0	nt	nt
CC(C)(C)OC(=O)N[C@@H](CCCCNC(=O)OCc1ccccc1)c1nnc([C@H](CCCCNC(=O)OCc2ccccc2)NC(=O)OC(C)(C)C)o1	-11	-6	5	39	23*	13	2
COc1cccc(N=Nc2ccc(O)c3ncccc23)c1	-18	123*	4	101*	27*	23*	-1
c1ccc2c(Nc3nc(N4CCOCC4)c4ccccc4n3)cccc2c1	-7	3	3	0	6	nt	nt
CC(=O)c1cccc(NC(=O)c2ccc(S(=O)(=O)N3CC(C)OC(C)C3)cc2)c1 (stereo not drawn)	-1	nt	2	nt	-4	nt	nt
Oc1c(C(Nc2ccccn2)c2ccccn2)ccc2cccnc12 (stereo not drawn)	25	-4	6	3	72*	76*	0
Cn1c(N)c(C(=O)COC(=O)CCCN2C(=O)c3ccccc3C2=O)c(=O)n(C)c1=O	-5	-8	-1	6	1	nt	nt
COc1nc(-c2ccccc2)ccc1-c1noc(COc2ccccc2)n1	2	28	1	6	19*	15	-1
CC(=O)OCC1OC(OCc2cn(C[C@H]3CC[C@H](Cn4cc(COC5OC(COC(C)=O)C(OC(C)=O)C(OC(C)=O)C5OC(C)=O)nn4)O3)nn2)C(OC(C)=O)C(OC(C)=O)C1OC(C)=O (stereo partly drawn)	-2	2	-2	2	-3	nt	nt
SMILES	ALR inh	CSC inhib	PP5 inh	Calb FLC	PP1 inh	PP1 inh confirm	PP5 counter
COc1ccc(C2NCCc3c2[nH]c2ccccc32)cc1CSc1nc2ccccc2s1 (stereo not drawn)	nt	116*	4	37	19*	-11	2
C=CC(=O)Nc1sc2c(c1C(N)=O)CCCC2	?	30	1	70	-1	nt	nt
CC1N(C)c2cccc3cccc(c23)N1C	nt	-1	0	?	0	nt	nt
CCCn1c(=O)c(C(=O)Nc2ncccc2C)c(O)c2ccccc21	0	nt	3	-2	24*	21*	-5
O=C(NCCOc1ccccc1Cl)c1ncn[nH]1	-6	nt	0	-33	-6	nt	nt
CC(C)(C)NC(=O)NC(=O)COC(=O)C1=COCCO1	-2	-12	2	-3	-4	nt	nt
COC(=O)C1=C(O)/C(=C\c2ccc(OCC(=O)Nc3ccccc3OC)cc2)N=C1C	4	-8	3	9	7	nt	nt
CCN(c1ccccc1)S(=O)(=O)c1ccc2c(c1)CCCN2C(C)=O	-2	-11	-1	-4	0	nt	nt
CCCCN(C(=O)c1cccc(-n2cccc2)c1)c1c(N)n(Cc2ccccc2)c(=O)[nH]c1=O	0	-20	2	-3	34*	0	-6
Cc1nnc(NC(=O)c2ccc(S(=O)(=O)N(C)Cc3ccccc3)cc2)o1	-2	22	6	87*	38*	30*	3
Cc1cc(NC(=O)CSc2ccc(-c3ccc(Br)cc3)nn2)no1	-6	-8	-2	nt	18*	-3	-3
COCc1nnc(NC(=O)c2ccc(S(=O)(=O)N(C)Cc3ccccc3)cc2)o1	3	20	4	5	22*	17*	4
CN1CCN(CCn2c(=S)[nH]c3ccccc3c2=O)CC1	15	-17	-1	0	-2	nt	nt
CCc1ccc(S(=O)(=O)N2CC(=O)Nc3ccccc32)cc1	2	-15	4	-1	0	nt	nt
NC(=O)C1CCN(CCC(=O)Nc2ccc(Br)cc2)CC1	-7	8	-1	50	-1	nt	nt
Cc1cc(C)n2nc(C(=O)N/N=C/c3cccc(Cl)c3)nc2n1	4	11	0	8	18*	0	-2
Cc1[nH]c(=O)[nH]c(=O)c1CSc1nnc(CCCCCNC(=O)OC(C)(C)C)o1	-10	-8	1	-8	23*	-3	-3

Bioassay records from PubChem BioAssay.
